Experimental data from PubChem BioAssay (Tox21).
Results filed as inconclusive are left out. Entries that show only a call come without a potency. A number with no mark means an inactive call. Active and inactive are the calls of the source. Unless noted, calls follow the shape of the dose curve; as a rule, active = well fitted curve in the direction sought with a large enough effect in the repeat runs; inconclusive = weak or mixed curves; inactive = no such curve, though single readings can be large; an effect the other way counts as inactive or inconclusive.

How the values were obtained:
[1] = qHTS assay to identify small molecule antagonists of the thyroid receptor (TR) signaling pathway - cell viability counter screen (AID 743064); also: nearly all actives have a fitted effect of over 50% in size; also: potency is read from the fitted curve at half-maximal effect
Outline: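 Same-well viability check: GH3.TRE-Luc cells stimulated with 1 nM T3 alongside test compound for 23.5 h, followed by CellTiter-Fluor fluorescence.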

[2] = qHTS assay to identify small molecule antagonists of the thyroid receptor (TR) signaling pathway (AID 743065); also: nearly all actives have a fitted effect of over 55% in size; also: potency is read from the fitted curve at half-maximal effect
Outline: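 GH3.TRE-Luc rat pituitary cells (two TREs driving luciferase) were dosed with compound, then stimulated with 1 nM T3 (final) for 23.5 h at 37 C. ONE-Glo luminescence was the read-out, with CellTiter-Fluor fluorescence as the cytotoxicity counter-screen.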

[3] = system: thyroid hormone receptor (rat, GH3 cells); experiment: qHTS assay to identify small molecule agonists of the thyroid receptor (TR) signaling pathway (AID 743066; calls by dose curve)
[4] = qHTS assay to identify small molecule antagonists of the estrogen receptor alpha (ER-alpha) signaling pathway - cell viability counter screen (AID 743074; calls by dose curve;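 also: HEK293 cells carrying ER-alpha-UAS-bla reporter stimulated with 17beta-estradiol; nearly all actives have a fitted effect of over 45% in size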)
[5] = qHTS assay to identify small molecule antagonists of the estrogen receptor alpha (ER-alpha) signaling pathway using the BG1 cell line - cell viability counter screen (AID 743081);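 also: compound given together with 17beta-estradiol as the ER stimulus; nearly all actives have a fitted effect of over 45% in size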
Aromatase (Homo sapiens) = Aromatase (Homo sapiens) (UniProt P11511); experiment: qHTS assay to identify aromatase inhibitors (AID 743083); also: nearly all actives have a fitted effect of over 55% in size; also: potency is read from the fitted curve at half-maximal effect
Aromatase (Homo sapiens), sequence (P11511 whole entry, looked up): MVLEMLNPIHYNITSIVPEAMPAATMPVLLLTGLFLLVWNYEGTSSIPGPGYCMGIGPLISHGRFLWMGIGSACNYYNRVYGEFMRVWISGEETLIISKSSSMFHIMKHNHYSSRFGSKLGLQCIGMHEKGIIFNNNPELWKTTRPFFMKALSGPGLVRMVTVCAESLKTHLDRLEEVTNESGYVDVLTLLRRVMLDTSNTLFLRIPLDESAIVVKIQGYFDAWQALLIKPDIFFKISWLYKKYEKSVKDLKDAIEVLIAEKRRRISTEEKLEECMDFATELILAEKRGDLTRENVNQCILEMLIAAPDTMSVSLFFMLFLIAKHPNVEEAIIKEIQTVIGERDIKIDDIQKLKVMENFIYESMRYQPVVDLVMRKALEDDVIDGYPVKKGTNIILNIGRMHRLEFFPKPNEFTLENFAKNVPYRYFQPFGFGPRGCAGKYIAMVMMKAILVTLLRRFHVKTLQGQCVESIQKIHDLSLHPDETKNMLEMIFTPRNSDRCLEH

[6] = qHTS assay to identify aromatase inhibitors - cell viability counter screen (AID 743084);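 also: cells stimulated with testosterone during compound exposure; nearly all actives have a fitted effect of over 55% in size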
[7] = qHTS assay to identify small molecule that activate the aryl hydrocarbon receptor (AhR) signaling pathway - cell viability counter screen (AID 743086);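 also: HepG2 liver cells carrying the AhR DRE luciferase reporter; nearly all actives have a fitted effect of over 45% in size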
Outline: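 HepG2-AhR-luc (HG2L7.5c1) cells, 4000/well, treated 24 h at 37 C with compound; viability measured as CellTiter-Fluor fluorescence after 30 min in the same wells as the luciferase read.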

[8] = molecular target: Peroxisome proliferator-activated receptor gamma (Homo sapiens) (UniProt P37231); experiment: qHTS assay to identify small molecule agonists of the peroxisome proliferator-activated receptor gamma (PPARg) signaling pathway (AID 743094; active = well fitted activation curve with a large enough effect in the signal ratio in the repeat runs, not every such curve was filed as active; the % refers to the signal ratio)
Peroxisome proliferator-activated receptor gamma (Homo sapiens), sequence (P37231 whole entry, looked up): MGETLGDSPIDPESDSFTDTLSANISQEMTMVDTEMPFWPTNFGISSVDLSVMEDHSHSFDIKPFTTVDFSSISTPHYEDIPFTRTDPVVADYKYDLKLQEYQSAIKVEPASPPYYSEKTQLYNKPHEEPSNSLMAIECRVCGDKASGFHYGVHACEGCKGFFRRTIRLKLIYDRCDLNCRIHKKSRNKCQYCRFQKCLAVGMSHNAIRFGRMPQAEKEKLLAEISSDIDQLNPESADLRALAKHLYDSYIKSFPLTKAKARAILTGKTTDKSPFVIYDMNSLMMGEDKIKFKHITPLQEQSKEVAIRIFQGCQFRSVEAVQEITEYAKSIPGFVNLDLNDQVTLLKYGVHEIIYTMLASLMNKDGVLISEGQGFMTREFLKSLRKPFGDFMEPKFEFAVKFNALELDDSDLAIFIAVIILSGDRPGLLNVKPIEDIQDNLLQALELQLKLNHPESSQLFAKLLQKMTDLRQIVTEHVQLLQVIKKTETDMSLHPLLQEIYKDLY
Outline: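 Following 5 h plating at 37C, PPARg-bla HEK293H cells receive compound or DMSO for 17 h; fluorescence intensity is recorded after LiveBLAzer B/G loading for 1 h at room temperature.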

[9] = molecular target: Peroxisome proliferator-activated receptor gamma (Homo sapiens) (UniProt P37231); experiment: qHTS assay to identify small molecule antagonists of the peroxisome proliferator-activated receptor gamma (PPARg) signaling pathway (AID 743191; calls by dose curve; also: nearly all actives have a fitted effect of over 30% in size)
Outline: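 GeneBLAzer PPARg UAS-bla HEK293H cells, 5 h post-plating, exposed to compounds 17 h at 37C. LiveBLAzer B/G FRET substrate added for 1 h at room temperature; beta-lactamase reporter read by fluorescence intensity.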

[10] = qHTS assay to identify small molecule antagonists of the peroxisome proliferator-activated receptor gamma (PPARg) signaling pathway - cell viability counter screen (AID 743194); conditions: Potency: co-treated with 50 nM rosiglitazone; also: nearly all actives have a fitted effect of over 55% in size
Outline: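 Cytotoxicity counter screen in PPARg-bla HEK293H cells, same wells as reporter assay. Compounds plus 50 nM rosiglitazone (final) for 17 h at 37 C, then viability read by CellTiter-Glo luminescence.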

[11] = qHTS assay for small molecule agonists of the antioxidant response element (ARE) signaling pathway (AID 743202; active = well fitted activation curve with a large enough effect in the signal ratio in the repeat runs, not every such curve was filed as active; the % refers to the signal ratio)
Outline: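 Agonist mode reporter screen: HepG2 cells with ARE-controlled beta-lactamase are incubated with test compounds for 16 h at 37 C, and beta-lactamase activity is measured as fluorescence of cleaved B/G FRET substrate.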

[12] = qHTS assay for small molecule activators of the heat shock response signaling pathway - cell viability counter screen (AID 743209); also: nearly all actives have a fitted effect of over 50% in size
Outline: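 Counter screen for cytotoxicity in HeLa HSE-bla reporter cells. Treatment was 5 h at 37 C; viability was detected by luminescent ATP assay (CellTiter-Glo) in the same wells as the beta-lactamase read.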

[13] = qHTS assay for small molecule activators of the heat shock response signaling pathway (AID 743210; active = well fitted activation curve with a large enough effect in the signal ratio in the repeat runs, with a control signal flat, not every such curve was filed as active; the % refers to the signal ratio;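 also: HeLa cells with beta-lactamase reporter driven by heat shock elements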)
Outline: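 Quantitative high-throughput format using an engineered HeLa line in which heat shock response elements drive beta-lactamase; after 5 h with compound, cells received a B/G FRET substrate and fluorescence was read.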

[14] = qHTS assay for small molecule agonists of the antioxidant response element (ARE) signaling pathway - cell viability counter screen (AID 743203; calls by dose curve; also: nearly all actives have a fitted effect of over 55% in size)
Outline: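 Compounds in DMSO were pinned onto ARE-bla HepG2 cells plated 5 hrs earlier at 2,000 cells/well. Sixteen hours later at 37C/5% CO2, CellTiter-Glo was added and luminescence measured after 30 min at room temperature.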

[15] = molecular target: Aryl hydrocarbon receptor (Homo sapiens) (UniProt P35869); experiment: qHTS assay to identify small molecule that activate the aryl hydrocarbon receptor (AhR) signaling pathway (AID 743085);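 also: HG2L7.5c1 human HepG2 liver cells with stably integrated DRE-driven firefly reporter; nearly all actives have a fitted effect of over 15% in size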
Aryl hydrocarbon receptor (Homo sapiens), sequence (P35869 whole entry, looked up): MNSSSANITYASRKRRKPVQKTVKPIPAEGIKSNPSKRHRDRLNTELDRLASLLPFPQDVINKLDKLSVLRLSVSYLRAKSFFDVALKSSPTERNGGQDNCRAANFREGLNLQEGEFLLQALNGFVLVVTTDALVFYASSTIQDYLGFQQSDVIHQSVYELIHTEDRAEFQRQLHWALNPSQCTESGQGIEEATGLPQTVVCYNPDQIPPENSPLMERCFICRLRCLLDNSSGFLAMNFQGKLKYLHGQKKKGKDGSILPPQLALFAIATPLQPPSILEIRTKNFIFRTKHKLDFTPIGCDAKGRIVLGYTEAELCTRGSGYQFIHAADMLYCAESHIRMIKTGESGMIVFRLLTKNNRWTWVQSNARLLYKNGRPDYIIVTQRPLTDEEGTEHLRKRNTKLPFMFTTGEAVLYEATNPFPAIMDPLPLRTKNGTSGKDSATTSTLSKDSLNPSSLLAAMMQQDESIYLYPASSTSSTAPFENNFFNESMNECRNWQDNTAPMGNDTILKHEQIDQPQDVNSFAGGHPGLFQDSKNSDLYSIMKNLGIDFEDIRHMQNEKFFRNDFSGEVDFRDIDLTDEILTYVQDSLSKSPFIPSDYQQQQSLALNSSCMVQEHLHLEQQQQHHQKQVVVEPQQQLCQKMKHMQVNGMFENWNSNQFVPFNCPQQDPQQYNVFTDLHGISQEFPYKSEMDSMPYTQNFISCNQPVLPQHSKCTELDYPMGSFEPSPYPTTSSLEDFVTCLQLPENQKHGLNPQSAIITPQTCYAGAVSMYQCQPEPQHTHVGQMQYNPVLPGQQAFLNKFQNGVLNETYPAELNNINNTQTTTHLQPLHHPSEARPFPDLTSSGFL
Outline: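 Reporter assay in engineered HepG2 line HG2L7.5c1, whose plasmid carries twenty dioxin responsive elements upstream of firefly luciferase. Treatment lasted 24 h at 37C; ONE-Glo luminescence gauged induction.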

[16] = molecular target: Estrogen receptor (Homo sapiens) (UniProt P03372); experiment: qHTS assay to identify small molecule agonists of the estrogen receptor alpha (ER-alpha) signaling pathway (AID 743075; calls by dose curve;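 also: HEK293 GripTite cells with ER-alpha and UAS-driven beta-lactamase reporter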)
Estrogen receptor (Homo sapiens), sequence (P03372 whole entry, looked up): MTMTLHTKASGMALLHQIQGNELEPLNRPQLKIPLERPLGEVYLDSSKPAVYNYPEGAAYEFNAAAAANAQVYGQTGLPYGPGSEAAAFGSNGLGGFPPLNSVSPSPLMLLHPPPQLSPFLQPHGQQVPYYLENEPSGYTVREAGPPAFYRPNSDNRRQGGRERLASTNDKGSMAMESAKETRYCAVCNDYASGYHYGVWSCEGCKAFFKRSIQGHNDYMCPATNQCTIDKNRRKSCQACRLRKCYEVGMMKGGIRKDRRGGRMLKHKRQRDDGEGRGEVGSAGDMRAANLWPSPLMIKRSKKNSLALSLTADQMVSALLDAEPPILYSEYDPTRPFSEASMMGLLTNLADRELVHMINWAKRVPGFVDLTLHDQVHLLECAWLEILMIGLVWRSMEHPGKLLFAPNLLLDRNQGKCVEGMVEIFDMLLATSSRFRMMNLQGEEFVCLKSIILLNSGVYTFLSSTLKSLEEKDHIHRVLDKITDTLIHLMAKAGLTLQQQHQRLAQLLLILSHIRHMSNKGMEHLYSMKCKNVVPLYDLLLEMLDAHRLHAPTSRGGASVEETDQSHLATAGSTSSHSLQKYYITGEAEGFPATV

[17] = molecular target: Estrogen receptor (Homo sapiens) (UniProt P03372); experiment: qHTS assay to identify small molecule agonists of the estrogen receptor alpha (ER-alpha) signaling pathway using the BG1 cell line (AID 743079); conditions: BG1Luc4E2 cells, ERE-luciferase agonist, 22 h; also: nearly all actives have a fitted effect of over 20% in size; also: potency is read from the fitted curve at half-maximal effect
[18] = qHTS assay to identify small molecule antagonists of the estrogen receptor alpha (ER-alpha) signaling pathway using the BG1 cell line (AID 743080; calls by dose curve;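 also: BG1 cells stimulated with 17beta-estradiol alongside compound; nearly all actives have a fitted effect of over 25% in size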)
Outline: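 Endogenous full-length ER-alpha in BG1-Luc-4E2 cells drives a stably integrated 4×ERE luciferase gene; compounds were tested against 17beta-estradiol over 21.5 h, with luminescence and multiplexed viability fluorescence recorded.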

[19] = molecular target: Estrogen receptor (Homo sapiens) (UniProt P03372); experiment: qHTS assay to identify small molecule antagonists of the estrogen receptor alpha (ER-alpha) signaling pathway (AID 743069; active = well fitted curve in the direction sought with a large enough effect in the signal ratio in the repeat runs, not every such curve was filed as active; the % refers to the signal ratio)
Outline: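 Reporter cells (ER-alpha-bla, HEK293 background) are conditioned overnight in stripped-serum medium (2% charcoal-stripped FBS). Compound and 17beta-estradiol exposure runs 18 hr at 37C, 5% CO2.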

SMILES: COc1ccc(C(=O)N2CCCC2=O)cc1
- Potency [1]: inactive
- Potency [2]: inactive
- Potency [3]: inactive
- outcome [4]: inactive
- Potency [5]: inactive
- Potency (Aromatase (Homo sapiens)): inactive
- Potency [6]: inactive
- outcome [7]: inactive
- outcome [8]: inactive
- Potency [9]: inactive
- Potency [10]: inactive
- Potency [11]: inactive
- Potency [12]: inactive
- outcome [13]: inactive

SMILES: COC(C)(C)C
- Potency [1]: inactive
- Potency [2]: inactive
- Potency [3]: inactive
- outcome [4]: inactive
- Potency [5]: inactive
- Potency (Aromatase (Homo sapiens)): inactive
- Potency [6]: inactive
- outcome [7]: inactive
- Potency [10]: inactive
- Potency [11]: inactive
- Potency [14]: inactive
- outcome [13]: inactive

SMILES: CN1CCN(C(=O)O[C@H]2c3nccnc3C(=O)N2c2ccc(Cl)cn2)CC1
- Potency [1]: inactive
- Potency [2]: inactive
- Potency [3]: inactive
- outcome [4]: inactive
- Potency [5]: inactive
- Potency (Aromatase (Homo sapiens)): inactive
- Potency [6]: inactive
- Potency [15]: inactive
- outcome [7]: inactive
- outcome [8]: inactive
- Potency [9]: inactive
- Potency [10]: inactive
- Potency [11]: inactive
- Potency [14]: inactive
- Potency [12]: inactive
- outcome [13]: inactive

SMILES: CCCCOC(=O)c1ccccc1C(=O)O
- Potency [1]: inactive
- Potency [2]: inactive
- Potency [3]: inactive
- outcome [4]: inactive
- Potency [5]: inactive
- Potency (Aromatase (Homo sapiens)): inactive
- Potency [6]: inactive
- outcome [7]: inactive
- outcome [8]: inactive
- Potency [9]: inactive
- Potency [10]: inactive
- Potency [11]: inactive
- Potency [14]: inactive
- Potency [12]: inactive
- outcome [13]: inactive

SMILES: CCCCCCBr
- Potency [1]: inactive
- Potency [2]: inactive
- Potency [3]: inactive
- outcome [4]: inactive
- Potency [5]: inactive
- Potency (Aromatase (Homo sapiens)): inactive
- Potency [6]: inactive
- Potency [15]: inactive
- outcome [7]: inactive
- Potency [10]: inactive
- Potency [11]: inactive
- Potency [14]: inactive
- Potency [12]: inactive
- outcome [13]: inactive

SMILES: O=C(CCCN1CCC(n2c(=O)[nH]c3ccccc32)CC1)c1ccc(F)cc1
- Potency [1]: inactive
- Potency [2]: inactive
- Potency [3]: inactive
- outcome [4]: inactive
- Potency [16]: inactive
- activation ([17]; at 32.5 µM (top of the series)): -6.79%
- Potency [5]: inactive
- Potency (Aromatase (Homo sapiens)): inactive
- Potency [6]: inactive
- outcome [7]: inactive
- outcome [8]: inactive
- Potency [10]: inactive
- Potency [14]: inactive
- Potency [12]: inactive
- outcome [13]: inactive

SMILES: O=NN1CCN(N=O)CC1
- Potency [1]: inactive
- Potency [3]: inactive
- outcome [4]: inactive
- Potency [16]: inactive
- activation ([17]; at 70.3 µM (top of the series)): 9.64%
- Potency [18]: inactive
- Potency [5]: inactive
- Potency (Aromatase (Homo sapiens)): inactive
- Potency [6]: inactive
- Potency [15]: inactive
- outcome [7]: inactive
- Potency [10]: inactive
- Potency [11]: inactive
- Potency [14]: inactive

SMILES: C(CCOCC1CO1)COCC1CO1 (stereo not drawn)
- Potency [1]: inactive
- Potency [2]: 42.6 µM (active)
- Potency [3]: inactive
- Potency [16]: inactive
- activation ([17]; at 70.3 µM (top of the series)): 0.112%
- Potency [5]: inactive
- Potency (Aromatase (Homo sapiens)): inactive
- Potency [6]: inactive
- Potency [15]: inactive
- outcome [7]: inactive
- Potency [12]: inactive
- outcome [13]: inactive

SMILES: CNC(=O)O/N=C(\C)SC
- Potency [1]: inactive
- Potency [2]: inactive
- Potency [3]: inactive
- Potency [5]: inactive
- Potency (Aromatase (Homo sapiens)): inactive
- Potency [6]: inactive
- outcome [7]: inactive
- outcome [8]: inactive
- Potency [9]: inactive
- Potency [10]: inactive
- Potency [11]: inactive
- Potency [14]: inactive
- Potency [12]: inactive
- outcome [13]: inactive

SMILES: N#CC(CCc1ccc(Cl)cc1)(Cn1cncn1)c1ccccc1 (stereo not drawn)
- Potency [1]: 30.6 µM (active)
- Potency [2]: 34.4 µM (active)
- Potency [3]: inactive
- Potency [16]: inactive
- Potency [5]: inactive
- Potency (Aromatase (Homo sapiens)): 30.6 µM (active)
- Potency [6]: inactive
- Potency [10]: inactive
- Potency [11]: inactive
- Potency [14]: inactive
- Potency [12]: inactive
- outcome [13]: inactive

SMILES: COc1ccc2c(c1OC)CN1CCc3cc4c(cc3C1C2)OCO4 (stereo not drawn)
- Potency [1]: inactive
- Potency [3]: inactive
- outcome [4]: inactive
- Potency [16]: inactive
- activation ([17]; at 32.5 µM (top of the series)): -4.85%
- Potency [5]: inactive
- Potency (Aromatase (Homo sapiens)): inactive
- Potency [6]: inactive
- outcome [7]: inactive
- outcome [8]: inactive
- Potency [9]: inactive
- Potency [10]: inactive
- Potency [14]: inactive
- outcome [13]: inactive

SMILES: CCOP(=S)(OCC)SCSP(=S)(OCC)OCC
- Potency [1]: inactive
- Potency [3]: inactive
- outcome [4]: inactive
- Potency [16]: inactive
- Potency [17]: 38.6 µM (active)
- Potency [18]: inactive
- Potency [5]: inactive
- Potency (Aromatase (Homo sapiens)): inactive
- Potency [6]: inactive
- outcome [7]: inactive
- outcome [8]: inactive
- Potency [9]: inactive
- Potency [10]: inactive
- Potency [12]: inactive
- outcome [13]: inactive

SMILES: CN(N=O)C(N)=O
- Potency [1]: inactive
- Potency [2]: inactive
- Potency [3]: inactive
- Potency [5]: inactive
- Potency (Aromatase (Homo sapiens)): inactive
- Potency [6]: inactive
- Potency [15]: inactive
- outcome [7]: inactive
- outcome [8]: inactive
- Potency [9]: inactive
- Potency [10]: inactive
- Potency [11]: inactive
- Potency [14]: inactive
- Potency [12]: inactive

SMILES: OCCSCSCCO
- Potency [1]: inactive
- Potency [3]: inactive
- Potency [19]: inactive
- outcome [4]: inactive
- Potency [16]: inactive
- activation ([17]; at 70.3 µM (top of the series)): -2.71%
- Potency [18]: inactive
- Potency [5]: inactive
- Potency (Aromatase (Homo sapiens)): inactive
- Potency [6]: inactive
- Potency [15]: inactive
- outcome [7]: inactive
- outcome [8]: inactive
- Potency [9]: inactive
- Potency [10]: inactive
- Potency [11]: inactive
- Potency [14]: inactive
